# Compounds with a hit are over-represented: about 3.4% of the library has one in this group of screens.
# PAFAH2 FP inh = inhibitors of human PAFAH2; Q99487; recombinant PAFAH2, FP-rhodamine activity probe, fluorescence polarization; inhibition, % at 3.39 µM; 340,000 compounds, 0.99% hits;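 active = inhibition above the mean over all tested compounds plus 3 SD, cut at about 30% in these data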;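 also: inhibitors block probe labeling of enzyme so polarization drops; 0% = enzyme with DMSO and 100% = wells lacking PAFAH2 protein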
# pPAFAH FP inh = inhibitors of human plasma PAF acetylhydrolase (pPAFAH); inhibition, % at 3.39 µM; recombinant pPAFAH, FP-rhodamine probe fluorescence polarization; 330,000 compounds, 1.5% hits; AID 463082; Q13093;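 active = inhibition above the mean inhibition across the screen plus 3 SD, cut at about 25% in these data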;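 also: inhibitors block binding of the rhodamine activity-based probe so polarization drops; 0% = enzyme with DMSO and 100% = wells lacking pPAFAH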
# Target sequence (Q13093 whole entry, looked up): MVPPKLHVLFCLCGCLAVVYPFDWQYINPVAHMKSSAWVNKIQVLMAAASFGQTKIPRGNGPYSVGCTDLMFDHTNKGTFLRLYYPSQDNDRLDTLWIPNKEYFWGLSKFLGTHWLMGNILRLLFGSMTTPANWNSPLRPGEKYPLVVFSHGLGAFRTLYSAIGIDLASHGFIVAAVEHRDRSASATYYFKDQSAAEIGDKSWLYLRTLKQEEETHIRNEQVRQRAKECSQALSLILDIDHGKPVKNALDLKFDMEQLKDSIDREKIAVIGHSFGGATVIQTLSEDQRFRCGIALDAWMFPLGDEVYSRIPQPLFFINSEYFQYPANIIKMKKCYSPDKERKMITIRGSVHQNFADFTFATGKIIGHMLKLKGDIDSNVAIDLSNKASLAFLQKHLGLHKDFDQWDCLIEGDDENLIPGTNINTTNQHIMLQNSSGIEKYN
# PP1 inh = PP1-alpha (human) inhibition in PP5 counter-screen; inhibition, % at 6.7 µM; purified PP1alpha, OMFP fluorescence; 320,000 compounds, 0.9% hits;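 active = inhibition above the mean inhibition of all tested compounds plus 3 SD, computed separately for each screening campaign, cut at about 15% in these data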
# PAFAH1B2 FP inh = inhibitors of human PAFAH1B2; P68402; recombinant PAFAH1B2, FP-rhodamine activity probe, fluorescence polarization; inhibition, % at 3.39 µM; 340,000 compounds, 1.2% hits;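 active = inhibition above the mean of all tested compounds plus 3 SD, cut at about 24% in these data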;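 also: 0% = enzyme with DMSO and 100% = wells lacking PAFAH1B2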
# PAFAH1B3 inh = blocks human PAF acetylhydrolase 1B catalytic subunit 3. recombinant PAFAH1B3, FP-rhodamine probe, fluorescence polarization. inhibition, % at 3.39 µM. 340,000 compounds, 0.28% hits;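 active = inhibition above the screen-wide average of all tested compounds plus 3 SD, cut at about 25% in these data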;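 also: 0% = enzyme with DMSO only and 100% = wells lacking PAFAH1B3 protein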
# Target sequence (Q15102 whole entry, looked up): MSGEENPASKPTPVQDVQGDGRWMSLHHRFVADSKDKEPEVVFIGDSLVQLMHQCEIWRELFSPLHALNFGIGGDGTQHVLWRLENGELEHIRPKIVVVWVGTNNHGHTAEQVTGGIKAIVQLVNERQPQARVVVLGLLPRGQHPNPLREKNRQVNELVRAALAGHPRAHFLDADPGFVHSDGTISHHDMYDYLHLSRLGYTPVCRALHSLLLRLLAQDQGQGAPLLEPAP
# PP5 inh = inhibitors of human protein phosphatase 5 (PP5). P53041. 320,000 compounds, 0.18% hits. inhibition, % at 6.7 µM. purified PP5c, OMFP substrate fluorescence;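 active = inhibition above the campaign's mean inhibition across all tested compounds plus 3 SD, cut at about 9.5% in these data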;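 also: 0% = DMSO only and 100% = 100 µM cantharidin control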
# Starred values were filed as active, the others as inactive; nt = no result shown.
SMILES,PAFAH2 FP inh,pPAFAH FP inh,PP1 inh,PAFAH1B2 FP inh,PAFAH1B3 inh,PP5 inh
Fc1cccc(Cl)c1CSc1ccc2nnc(-c3ccccn3)n2n1,-0.8,4.3,10.1,-4.3,4.7,1.8
O=S(=O)(NCc1ccccc1)c1ccc(Cl)cc1,1.7,4.8,-2.0,21.3,6.2,-0.3
O=C(NNc1ccccc1)c1ccc(Cl)c(Cl)c1,5.4,nt,nt,3.2,6.9,nt
C/C(=N\OC(=O)c1ccc(Cl)c(Cl)c1)c1sc(C)nc1C,5.5,33.9*,-2.2,0.5,5.6,1.3
C=CCN1C(=O)c2ccc(C(=O)N(CCOC)c3c(N)n(CCCC)c(=O)[nH]c3=O)cc2C1=O,3.5,0.4,-4.3,2.2,2.1,-2.1
Cc1noc(C)c1S(=O)(=O)N1CCCC(C(=O)NCCc2ccccc2)C1 (configuration not stated),4.2,-1.2,-4.7,4.3,3.4,-2.2
CCCC(=O)NC(c1ccco1)c1cc(Cl)c2cccnc2c1O (configuration not stated),-3.4,29.8*,7.0,5.5,12.4,1.6
O=C(O)c1cccc(S(=O)(=O)N2CCC(n3nnc4cc(C(F)(F)F)ccc43)CC2)c1,-0.4,-6.7,0.4,10.1,-0.6,1.2
O=C(N1CCCCC1)N1CCN(C(c2ccccc2)c2ccccc2)CC1,9.8,13.7,1.4,3.2,-2.8,2.6
O=C(C(c1ccccc1)c1ccccc1)N1CCN(Cc2ccc(Br)cc2)CC1,-3.7,-0.6,-0.4,24.3*,4.0,2.0
CC(C)c1ccc(/C=N/n2c(-c3ccccc3)n[nH]c2=S)cc1,9.6,25.0*,6.6,4.2,12.0,1.4
CCn1cnc2cc(NCc3ccc(Cl)cc3)ccc21,-3.2,-1.0,-0.4,32.4*,3.0,3.7
CN(CCc1ccccn1)C(=S)NC(=O)c1ccco1,1.0,3.8,-5.9,52.8*,4.9,0.3
COc1ccc2[nH]cc(CCNC(=O)COc3cc(C)cc4oc(=O)cc(C)c34)c2c1,16.3,2.8,5.8,24.9*,6.5,0.8
CCOC(=O)C1C(=O)NC(C(=O)OCC)(C(=O)OCC)C1CC (configuration not stated),2.0,nt,nt,2.3,7.0,nt
O=C(/C=N/O)Nc1ccc2sc3ccccc3c2c1,47.3*,33.5*,4.3,41.7*,61.9*,0.4
COc1ccc(OC)c(/C=C/C(=O)NCCc2nc3ccccc3[nH]2)c1,5.2,5.0,-4.4,6.7,0.3,-0.7
CCN(CC)CC(C)CNC(=O)C1(O)c2ccccc2NC(=O)N1c1ccc(Cl)c(Cl)c1 (configuration not stated),4.5,4.3,15.4*,1.1,-0.5,2.2
COc1ccc(CCN(C)C(=O)c2ccc(S(=O)(=O)Nc3ccccc3C)cc2)cc1OC,nt,25.3*,-6.1,nt,nt,0.3
O=S(=O)(NCc1ccccc1)c1ccc(Br)s1,-3.8,nt,nt,17.0,-4.3,nt
Cc1ccccc1NC1=C/C(=N\S(=O)(=O)c2ccc(C(=O)O)cc2)c2ccccc2C1=O,67.1*,22.0,4.0,34.4*,65.0*,9.4
NC(=NCCc1ccc(Cl)cc1)NS(=O)(=O)c1ccccc1,6.0,1.1,-2.9,53.6*,5.8,-3.6
O=C(NCCS(=O)(=O)c1ccc(Br)cc1)c1ccccc1,-9.4,2.8,-0.4,6.0,7.0,-3.1
O=C1Cc2ccccc2C(=O)N1OCc1ccc(Cl)cc1,7.5,4.7,5.2,25.3*,7.7,-0.3
CCN(c1ccccc1)S(=O)(=O)c1nnc(NC(=O)c2ccccc2OC)s1,11.9,14.5,-2.2,12.9,3.4,1.1
SMILES,PAFAH2 FP inh,pPAFAH FP inh,PP1 inh,PAFAH1B2 FP inh,PAFAH1B3 inh,PP5 inh
N=c1oc2ccc(Br)cc2cc1C(=O)NCc1ccccc1,-0.1,4.9,-2.7,3.5,-2.2,-1.4
CN(C)S(=O)(=O)c1cccc(NC(=S)NC(=O)c2ccco2)c1,1.4,nt,nt,-1.0,4.4,nt
O=C(NCC1CCCO1)c1cccc(S(=O)(=O)Nc2ccc(F)cc2)c1 (configuration not stated),1.1,24.8*,-2.5,7.1,9.1,-0.3
Oc1ccc(C2=Nn3c(nnc3-c3ccco3)SC2)cc1O,49.3*,31.5*,-3.2,28.6*,50.0*,0.6
CCN(CC)c1ccc(CNCc2cccs2)cc1,-6.9,19.2,17.4*,-3.4,3.0,1.2
CCn1cc(C(=O)N[C@@H](CCSC)C(=O)NCCCOC)c(=O)c2cc3c(cc21)OCO3,-5.4,2.1,2.2,-1.7,-9.6,1.1
CCc1ccc(CN(C)C(=O)c2cc(COc3ccc(OC)cc3Cl)on2)nc1,2.3,1.1,-1.2,3.5,1.0,1.2
c1ccc2cc(-c3cc4ccccn4c3)ccc2c1,14.7,27.8*,6.8,5.2,9.2,0.8
O=C(COC(=O)c1nc(Cl)ccc1Cl)NCc1ccc(Cl)cc1Cl,4.2,nt,nt,5.5,5.5,nt
Cc1ccc(C(=O)C2=C(O)C(=O)N(Cc3cccnc3)C2c2ccc(OC(C)C)cc2)o1 (configuration not stated),-2.8,-2.6,19.9*,2.1,-0.5,-0.5
Cc1ccccc1CSc1nnnn1-c1ccc(C(N)=O)cc1,9.6,2.0,-0.4,7.4,0.3,2.5
Cc1ccc(-n2cnc3c(=O)[nH]cnc32)cc1[N+](=O)[O-],1.5,nt,nt,6.1,1.0,nt
Cc1ccc(NS(=O)(=O)c2cc(Br)cnc2N)c(Cl)c1,4.4,-5.5,-4.4,1.1,11.1,-1.7
CN1C(=O)/C(=C/c2ccc(C(=O)Nc3ccc(O)cc3C(=O)O)cc2)SC1=S,2.3,30.0*,-0.7,6.8,15.0,-3.4
Cc1cc(NS(=O)(=O)c2ccc(NC(=O)C(C)Oc3ccc(Cl)cc3)cc2)no1 (configuration not stated),-0.1,-4.8,-2.9,29.6*,4.9,0.4
COc1ccc(CN(C(=O)Cc2c[nH]c3ccccc23)C(C(=O)NC2CCCCC2)c2ccc(C)o2)cc1 (configuration not stated),1.2,-2.5,16.9*,13.8,-0.5,7.5
O=C(O)C(c1ccccc1)C1(O)CC2CCC1C2 (configuration not stated),5.3,nt,nt,1.2,8.2,nt
O=S(=O)(NCc1ccccc1)NCc1ccc(Cl)cc1Cl,8.7,1.9,0.0,28.4*,4.0,-4.6
Cc1ccc(NC(=O)c2ncn(CCCN3CCN(Cc4cccc5ccccc45)CC3)n2)cc1C,-4.6,nt,nt,5.3,0.6,nt
Oc1ccc(NCc2ccccc2OCc2ccccc2)cc1,7.7,26.5*,1.1,3.8,21.4,5.1
Cc1cc(C)nc(SCc2ccc(Cl)cc2)n1,1.8,6.2,-0.3,9.4,5.3,2.1
O=c1[nH]n2c(=O)c3c([nH]c2c1N=Nc1cccc(Cl)c1)CCC3,15.6,24.5,17.2*,9.5,3.2,3.1
Cc1ccc(CNS(=O)(=O)c2ccc(Br)s2)cc1,3.4,12.0,3.3,25.1*,2.9,4.0
CN1CCN(C(=O)CN(C)S(=O)(=O)c2cc(Cl)ccc2Cl)CC1,2.7,2.6,-0.4,2.1,0.3,1.3

# Screens (PubChem)
